INS promoter inh: inhibitors of insulin promoter-driven GFP, primary screen, imaging, TRM-6 cells (human fetal islet line), eGFP reporter, cell count; reporter expression induced with tamoxifen; inhibition, % at 2 µM; hit rate 0.9% among 130,000; AID 1273, 2008;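 active = inhibition above the mean plus 3 SD, with well images judged a real hit on visual review, cut at about 60% in these data, passing the limit was not always enough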
Cl transport mod: KCC2 cotransporter modulators, thallium flux, primary screen, cell-based, HEK293 KCC2, FluoZin-2 fluorescence, MLSMR; Solute carrier family 12 member 5 (Homo sapiens), Q9H2X9; KCC2 cells, thallium flux FluoZin-2 fluorescence; B-score of Tl+ flux slope (higher = more flux/activation; lower = inhibition) at 10 µM; hit rate 2.2% among 190,000;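 active = thallium flux slope and its plate-corrected score both differing from the plate sample mean at a set confidence after two filtering rounds, in either direction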;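 also: slope of fluorescence scaled to starting intensity during 10 to 20 s after thallium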
Target sequence (Q9H2X9 whole entry, looked up): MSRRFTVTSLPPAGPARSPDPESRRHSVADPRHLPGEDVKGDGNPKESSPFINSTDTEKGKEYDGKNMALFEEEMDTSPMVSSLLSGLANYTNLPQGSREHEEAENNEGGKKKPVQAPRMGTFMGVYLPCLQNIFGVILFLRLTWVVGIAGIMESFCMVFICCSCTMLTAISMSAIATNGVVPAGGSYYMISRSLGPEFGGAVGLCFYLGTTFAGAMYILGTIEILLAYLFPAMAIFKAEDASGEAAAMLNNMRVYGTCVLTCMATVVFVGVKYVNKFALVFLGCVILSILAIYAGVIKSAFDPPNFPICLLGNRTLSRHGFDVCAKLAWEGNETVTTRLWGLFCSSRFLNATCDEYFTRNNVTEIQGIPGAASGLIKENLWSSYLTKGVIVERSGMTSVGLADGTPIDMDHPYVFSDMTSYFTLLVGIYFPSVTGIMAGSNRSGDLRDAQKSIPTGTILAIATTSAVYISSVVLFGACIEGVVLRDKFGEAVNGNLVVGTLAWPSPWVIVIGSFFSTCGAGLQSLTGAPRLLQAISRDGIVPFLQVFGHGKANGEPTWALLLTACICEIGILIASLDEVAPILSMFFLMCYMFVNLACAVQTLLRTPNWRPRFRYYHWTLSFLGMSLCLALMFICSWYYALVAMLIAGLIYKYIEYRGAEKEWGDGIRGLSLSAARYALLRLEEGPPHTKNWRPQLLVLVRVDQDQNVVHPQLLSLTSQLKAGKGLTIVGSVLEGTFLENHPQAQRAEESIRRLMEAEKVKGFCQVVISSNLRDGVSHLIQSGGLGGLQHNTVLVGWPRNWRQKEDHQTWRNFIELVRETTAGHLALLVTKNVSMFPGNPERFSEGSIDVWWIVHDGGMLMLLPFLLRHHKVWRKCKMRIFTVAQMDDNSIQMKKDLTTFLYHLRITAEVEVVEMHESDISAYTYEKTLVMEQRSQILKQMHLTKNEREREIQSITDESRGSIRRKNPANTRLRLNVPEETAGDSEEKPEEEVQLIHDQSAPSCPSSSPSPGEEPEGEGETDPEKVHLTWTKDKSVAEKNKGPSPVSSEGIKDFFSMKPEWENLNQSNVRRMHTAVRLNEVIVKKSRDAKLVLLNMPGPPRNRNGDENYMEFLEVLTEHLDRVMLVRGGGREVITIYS
ROMK primary: ROMK potassium channel modulators, primary screen, cell-based, thallium flux, MLSMR library; AID 1918, 2009; B-score at 10 µM; Tet-inducible ROMK, thallium flux fluorescence; actives lie on both sides; ATP-sensitive inward rectifier potassium channel 1 (Homo sapiens), P48048; hit rate 2% among 130,000;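 active = signal ratio slope over the read window, or its plate-corrected B-score, at least 3 SD from the plate mean, either direction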;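 also: B-score of the F/F0 ratio slope over 7 to 12 s after thallium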
L major viab: Leishmania major promastigote growth inhibition, primary screen; hit rate 9% among 200,000; inhibition, % at 10 µM; Leishmania major promastigotes, resazurin fluorescence viability; in the data active = inhibition above about 50%;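 also: promastigotes grown with compound for 44 hours at 28 °C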
Insulin prom up: insulin promoter activators in MIN6 cells, imaging, high-content screening, mouse beta cells; MIN6 insulin promoter-GFP reporter; active compounds read high; z-score at 5 µM; AID 1625, 2009; hit rate 0.3% among 190,000;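 active = z-score above 3 at 5 µM with at least 500 cells counted in the well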
WT yeast gro inh: growth inhibition of WT strain, primary screen, mitochondrial fusion inhibitor project, WT and mutant strains, chemical genetic; mitochondrial fusion phenotypic screen; inhibition, % at 10 µM; hit rate 2.1% among 190,000; AID 1362, 2008; in the data active = inhibition above about 58%; tested in S. cerevisiae
Each line names hits and unclear results; the compound was inactive in the other large screens. Rows were chosen to be rich in hits. Some 12% of all compounds tested hit in one or more screens of this group.

COc1cc(C2C(C#N)=C(N)N(c3cccnc3)C3=C2C(=O)CC(C)(C)C3)ccc1O (stereo not given)	none (no result: ROMK primary, Insulin prom up)
CNS(=O)(=O)c1ccc(NC(=O)C(CCSC)NC(N)=O)cc1 (stereo not given)	none (no result: INS promoter inh, Cl transport mod)
O=C1N/C(=C\c2ccc(O)cc2)C(=O)c2ccccc21	L major viab 100 (no result: INS promoter inh)
CCN1C(=O)/C(=C2/Sc3ccc(OC)cc3N2C)SC1=Nc1cccc(O)c1	L major viab 99
CC(=O)Nc1cccc(OC(=O)N2CCOCC2)c1	none (no result: ROMK primary)
Cc1ccc(OCCCCNC2CCCCC2)c(C)c1	L major viab 94
CC1(c2ccccc2)NC(=O)N(CC(=O)Nc2ccc3c(c2)OCO3)C1=O (stereo not given)	none
CC1(C)CC(N=c2cc(-c3ccccc3)oc3ccc(Cl)cc23)CC(C)(C)N1	L major viab 101, Insulin prom up inconclusive (no result: ROMK primary)
COc1ccccc1OCc1ccc(C(=O)NC(C)(C)C)o1	none (no result: ROMK primary)
N/C(=N\OC(=O)/C=C/c1ccccc1)c1ccncc1	none (no result: Insulin prom up)
Oc1ccc(C[C@@H]2CNC(=S)N2CCc2cc(C(F)(F)F)cc(C(F)(F)F)c2)cc1	none (no result: INS promoter inh, ROMK primary, L major viab, WT yeast gro inh)
COc1cc(OC)c2c(O)c3c(c(-c4c5c(c(O)c6c(OC)cc(OC)cc46)CO[C@@H](C)[C@H]5O)c2c1)[C@H](O)[C@H](C)OC3	none (no result: INS promoter inh, ROMK primary)
CCn1c(SCC(=O)Nc2c(C)n(C)n(-c3ccccc3)c2=O)nc2c1c(=O)n(C)c(=O)n2C	none (no result: Insulin prom up)
CS(=O)(=O)N(Cc1ccccc1)c1ccccc1C(=O)Nc1ccccc1C(=O)NCc1ccco1	none
N#C/C(=C\C1CC2C=CC1C2)c1nc2ccccc2[nH]1 (stereo not given)	INS promoter inh 79, L major viab 56 (no result: ROMK primary)
Cc1cc(Cl)c(S(=O)(=O)N2CCSCC2)cc1OCC(=O)NC1CCCCC1	none (no result: Insulin prom up)
COc1cccc(-n2c(SCC(=O)Nc3ccc4c(c3)CCC4)nc3ccccc3c2=O)c1	none (no result: INS promoter inh, ROMK primary)
Cc1ccc(-n2cc(CNCCc3cscn3)c(-c3ccc(F)cc3)n2)cc1	L major viab 75, WT yeast gro inh 69
COc1ccccc1NC(=O)Nc1ccc(C(N)=O)cc1	none
CCOc1cc(CNCC(C)C)c(Cl)cc1OCC(=O)Nc1ccccc1	L major viab 82 (no result: INS promoter inh)
CC1=NN(C(N)=S)C(=O)C1N=Nc1cccc(C)c1 (stereo not given)	none (no result: INS promoter inh, ROMK primary, L major viab, WT yeast gro inh)
COc1ccc2[nH]c3c(N4CCN(Cc5ccc6c(c5)OCO6)CC4)ncnc3c2c1	L major viab 56 (no result: INS promoter inh)
CN(C)c1ccc(-c2nnn(CC(=O)NCc3ccc4c(c3)OCO4)n2)cc1	none (no result: INS promoter inh)
COc1ccc(S(=O)(=O)c2c(N)n(Cc3ccco3)c3nc4ccccc4nc23)cc1	L major viab 72.2
N/C(=N\N=C\c1cccs1)SC1CC(=O)N(c2ccc(Br)cc2)C1=O (stereo not given)	L major viab 100
Nc1[nH]c(N=NC(=O)c2ccccc2O)c2ccccc12	none
Cc1cc(Cl)ccc1NC(=S)NCCN1CCOCC1	L major viab 60 (no result: ROMK primary)
COc1ccccc1/C=C/C=N/n1c(-c2ccc(C)cc2)n[nH]c1=S	none (no result: ROMK primary)
O=C(NCc1ccco1)C1CCN(Cc2ccc(F)cc2)CC1	L major viab 91 (no result: ROMK primary)
CN(/N=C/c1ccc([N+](=O)[O-])o1)c1ccccc1	L major viab 71
Cc1ccccc1C1=NC(C(F)(F)F)(C(F)(F)F)c2c(n(C)c(=O)n(C)c2=O)N1	none (no result: ROMK primary)
CN(Cc1nc(-c2cccs2)no1)CC1(N2CCOCC2)CCCCC1	none (no result: INS promoter inh, Insulin prom up)
C=C(C)Cn1c(C)cc(C)c(S(=O)(=O)c2cccc(C)c2)c1=O	L major viab 95.9 (no result: INS promoter inh)
O=C(NCc1nc2ccccc2[nH]1)C1=C[C@@H](c2ccc(Br)cc2)C[C@@H](OCc2ccc(CO)cc2)O1	L major viab 78 (no result: INS promoter inh, ROMK primary)
COC(=O)C1=C(C(=O)OC)C2C(C)=CC(C)=CN2C(C(=O)OC)=C1C(=O)OC (stereo not given)	none
O=C(CSc1nnc2c3ccccc3c3ccccc3c2n1)Nc1ccccc1	L major viab 97 (no result: INS promoter inh)
Cc1ccc(CN2CCN(/N=C/c3ccc(C(F)(F)F)cc3)CC2)cc1	none
c1ccc(-n2nnnc2-n2ccnc2)cc1	none (no result: Cl transport mod, ROMK primary)
CCOc1cc2c(cc1OCC)C(c1ccc(OC)c(OC)c1)N(c1ccc(C(=O)O)cc1)C(=O)C2 (stereo not given)	none (no result: INS promoter inh)
COCCNC(=O)C(c1ccncc1)N(C(=O)c1sc(C)nc1C)c1cccc(C)c1 (stereo not given)	none (no result: INS promoter inh, Cl transport mod)
CCCOP(=O)(OCCC)C(Nc1ccc(C(C)C)cc1)c1ccc([N+](=O)[O-])cc1 (stereo not given)	WT yeast gro inh 74 (no result: ROMK primary)
C1CCN=C(Nc2nc3c(s2)CCCC3)CC1	WT yeast gro inh 62 (no result: ROMK primary)
CN1CCCCc2c1nc1ccccc1c2N (tested in a mixture with another compound)	L major viab 91.7 (no result: INS promoter inh, Insulin prom up)
COc1ccccc1NC(=S)N(CCCN1CCOCC1)Cc1cn(C)c2ccccc12	L major viab 68
Cc1oc(-c2cccs2)nc1CN1CC[C@@](O)(c2ccccc2)[C@H]2CCCC[C@@H]21	none (no result: INS promoter inh, Cl transport mod)
CC1CCN(CC(O)COCCOc2ccc(Br)cc2)CC1 (stereo not given)	L major viab 82 (no result: INS promoter inh, ROMK primary)
COc1ccc(NC(=S)N(CCCN2CCOCC2)C(C)c2cc3ccccc3o2)cc1 (stereo not given)	L major viab 72
COc1ccc(C2CC(c3ccccc3)=NN2c2ccc(S(N)(=O)=O)cc2)cc1 (stereo not given)	Insulin prom up inconclusive, WT yeast gro inh 66 (no result: INS promoter inh, Cl transport mod, ROMK primary)
CCOC(=O)/C(=C\c1ccc(OC(F)F)cc1)C1=Nn2c(nnc2-c2ccc(Cl)cc2)SC1	L major viab 100.4, WT yeast gro inh 71.1 (no result: ROMK primary)
CCN(CC)c1ccc(CNc2nc3ccccc3n2CCN2CCCCC2)cc1	L major viab 100.5
Cc1cc(C)nc(N2CCCC(C(=O)NCc3cccs3)C2)n1 (stereo not given)	WT yeast gro inh 70 (no result: Cl transport mod)
COC(=O)C1=C(C(=O)OC)C(c2ccc(OC)c(OC)c2)c2sc(=O)[nH]c2S1 (stereo not given)	none
CCOc1ccc(NC(=O)CSc2nc(N)c(-c3ccccc3)c(=O)[nH]2)cc1	none
COc1ccc2cc(C(=O)NCc3ccco3)c(=O)oc2c1	none (no result: ROMK primary)
O=C(NNc1c(Cl)cncc1Cl)c1sccc1Cl	none (no result: INS promoter inh, ROMK primary, L major viab, Insulin prom up, WT yeast gro inh)
CCN1CCN(c2ccc(NC(=O)c3ccc([N+](=O)[O-])o3)cc2Cl)CC1	L major viab 101
CCc1ccccc1NC(=O)c1ccc(NCCc2ccccc2)c([N+](=O)[O-])c1	L major viab 67
Cc1ccc(-n2cc(C(=O)c3cc(Cl)ccc3O)cc(C#N)c2=O)cc1	none
Cc1ccc(S(=O)(=O)NCC[C@@]2(C)C3CCC2(C)C(=O)C3)cc1 (stereo not given in full)	none (no result: INS promoter inh, ROMK primary, L major viab, WT yeast gro inh)
N#Cc1c(-c2ccccc2)c(-c2ccccc2)n(Cc2ccco2)c1NC(=O)c1cccs1	L major viab 61.9 (no result: INS promoter inh)
Cc1cc(C)n(-c2cc(N3CCN(S(=O)(=O)c4ccc5ccccc5c4)CC3)ccc2[N+](=O)[O-])n1	L major viab 59 (no result: ROMK primary)
Cc1cccc(Nc2nc3c(s2)CCCC3)c1	L major viab 62 (no result: ROMK primary, Insulin prom up)
Cc1cc(Cl)c(S(=O)(=O)N2CCN(c3cccc(C)c3C)CC2)cc1OCC(N)=O	L major viab 95.5 (no result: Insulin prom up)
CCCCn1c(-c2ccccc2)cnc1SCC(=O)NCCc1ccc(OC)c(OC)c1	L major viab 66.3 (no result: INS promoter inh, ROMK primary)

High-throughput results (PubChem BioAssay)
